PubChem BioAssay
Several values for one entry are separate records, joined by “and”; a condition that tells them apart may be missing. Equal values may be shown once. Some of the results follow. Results filed as inconclusive are left out. Activity calls are given as the source filed them.

Legend:
[1] = PubChem AID 1714; conditions: HEK293-KCC2 + bumetanide/ouabain, thallium flux FluoZin2; at 10 µM; stronger effect = higher value;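 note: raw slope of fluorescence over initial fluorescence between 10 and 20 s after thallium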
[2] = biological target: Solute carrier family 12 member 5 (Homo sapiens) (UniProt Q9H2X9); assay: retest of KCC2 transport modulation, ouabain-free – cell-based, HEK293 KCC2, thallium flux, FluoZin2, secondary assay 2, confirmation (AID 1715;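 active = thallium flux slope more than 3 SD above or below the plate's solvent-only control mean, mostly below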;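 note: raw slope with 0.1% DMSO as baseline and bumetanide as block control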); conditions: HEK293-KCC2, thallium flux FluoZin2 fluorescence; at 10 µM; actives lie on both sides; F/F0 rise rate, 10–20 s post-thallium
[3] = compound effects on native HEK Tl+ uptake – HEK cells, counterscreen 1, counter-screen for KCC2 modulator project, confirmation (AID 1716;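 active = thallium flux rate significantly above the same plate's solvent-only control wells, beyond their mean plus 3 SD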); conditions: HEK293 parental cells, thallium flux FluoZin2, ouabain; at 10 µM; baseline-ratio fluorescence slope, 10–20 s after thallium
[4] = biological target: Solute carrier family 12 member 5 (Homo sapiens) (UniProt Q9H2X9); assay: modulation of KCC2 thallium flux in HEK cells – cell-based, ouabain, retest, confirmation (AID 1717;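 active = thallium flux slope beyond 3 SD from same-plate DMSO control mean in most replicates, usually higher, sometimes lower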;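 note: slope of initial-normalized fluorescence between seconds 10 and 20 after thallium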); conditions: HEK293-KCC2, thallium flux FluoZin2 fluorescence, at 10 µM, bidirectional: low = inhibitor, high = activator
[5] = native HEK Tl+ uptake effects, second counter-screen – HEK cells, counterscreen 2, counter-screen for KCC2 modulator project, confirmation (AID 1718;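 active = thallium flux slope above the same plate's solvent-control mean plus 3 SD in both duplicate wells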;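 note: run without ouabain in cells lacking the KCC2 cotransporter; slope of fluorescence scaled to its starting value between 10 and 20 s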); conditions: HEK293 parental, thallium flux FluoZin-2 fluorescence slope; at 10 µM
[6] = inhibitors of TNFa-induced NFkB p65 translocation, primary screen, imaging, HUVEC, MLSMR starter and 10KST1 sets (AID 438;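 active = inhibition above 20% together with a positive visual image hit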;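 note: compound added about 3h40 before a 20 min TNFalpha stimulation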;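 for inhibition: signal is the nuclear over cytoplasmic p65 intensity ratio per well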); conditions: HUVEC TNFa-induced p65 nuclear translocation; cell count: measured here: nuclei count (cytotoxicity indicator), at 2.08 µM; inhibition: at 2 µM, stronger effect = higher value, 0% TNFa-plus-vehicle, 100% no-TNFa wells
[7] = reduction of polyQ htt aggregates in cells – imaging, exon1htt(103Q)mCFP cells, high-content imaging, primary screen (AID 483;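 active = visual image review flags a hit and inhibition of aggregation exceeds 20%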;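 note: compound exposure lasted 3 days before fixation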;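 for nuclei count: percent of the per-plate median nuclei count of sample wells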); conditions: exon1htt(103Q)mCFP cell line, aggregate imaging, at 2 µM; inhibition of aggregation: stronger effect = higher value; nuclei count: measured here: cell count, toxicity
[8] = endothelial E-selectin expression blockers – imaging, HUVEC, immunofluorescence, MLSMR starter and 10KST1 sets, primary screen (AID 487;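 active = visually confirmed hit in the image check and inhibition above 20%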;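 for inhibition: signal is fraction of cell area covered by stained E-selectin grains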;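 for nuclei count: 100% = median nuclei count of all wells on the same plate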); conditions: HUVEC TNFalpha-induced E-selectin immunofluorescence imaging, at 2 µM; inhibition: stronger effect = higher value; nuclei count: measured here: cell number, toxicity
[9] = Primary imaging screen for DUSP6 inhibitors that restore phospho-Erk in transfected HeLa cells, chemical complementation (AID 609;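 active = compounds giving at least 50% inhibition in the cell-based MKP-3 phosphatase rescue imaging test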;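 for inhibition: phospho-Erk level distribution per well compared with pooled transfected vehicle control wells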); conditions: HeLa MKP-3 transfected, phospho-Erk imaging KS statistic, at 10 µM, cells stimulated with TPA for 15 min
[10] = biological target: Dual specificity protein phosphatase 6 (Homo sapiens) (UniProt Q16828); assay: as above; conditions: HeLa MKP-3 transfected, phospho-Erk imaging KS statistic; at 10 µM; stronger effect = higher value; cells stimulated with TPA for 15 min
[11] = biological target: Voltage-gated potassium channel subunit beta-2 (Rattus norvegicus) (UniProt P62483); assay: inhibitors of rat Kvbeta2 reductase activity – biochemical, NADPH fluorescence, primary screen (AID 622;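 active = fluorescence slope higher than the sample average by over 3 SD, cut at about -0.22 in these data, passing the limit was not always enough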;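 note: slope of raw intensity against log time taken from 70 to 1610 s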); conditions: recombinant KvBeta, 4-cyanobenzaldehyde reduction, at 10 µM, stronger effect = higher value
[12] = biological target: Voltage-gated potassium channel subunit beta-2 (Rattus norvegicus) (UniProt P62483); assay: enhancers of rat Kvbeta2 NADPH turnover – biochemical, NADPH fluorescence, primary screen (AID 623;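 active = NADPH fluorescence slope more negative than the mean of all samples by about 3 SD, 99.7% confidence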;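 note: fluorescence intensity change per second fitted from 20 to 320 s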); conditions: Recombinant KvBeta, NADPH fluorescence decrease slope, 10 min; at 10 µM; stronger effect = lower value
[13] = biological target: Alpha-2C adrenergic receptor (Homo sapiens) (UniProt P18825); assay: compounds altering alpha2C-coupled GIRK flux – cell-based, HEK293 alpha2C/GIRK1/2, thallium flux, primary screen (AID 624;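 active = fluorescence slope after compound addition differing from the mean of all screened samples at 99.7% confidence, in either direction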;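 note: slope of fluorescence ratio to pre-addition baseline per second over 15 to 24 s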); conditions: thallium flux BTC fluorescence, at 10 µM, actives lie on both sides
[14] = loss of swimming-algae plug formation – whole organism, Chlamydomonas reinhardtii, WT vs cilia-less mutant, absorbance, 96-well, primary screen (AID 463189); conditions: Chlamydomonas reinhardtii gravitaxis, OD600 absorbance, 2 days; at 10 µM; stronger effect = higher value;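 note: 0% = wild type cc124 cells in DMSO and 100% = ciliumless bld1 mutant cells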
[15] = blockers of RIG-like receptor reporter activation – cell-based, Sendai virus stimulus, luciferase, 10K MLSCN set, TLR/RLR signaling modifier project, primary screen (AID 602276;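 active = inhibition at or above 50% at 10 µM; inactive = inhibition below 50%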;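 note: firefly luciferase from ISG56 promoter only with Renilla not read in this screen; 0% = Sendai virus plus DMSO and 100% = medium plus DMSO without virus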); conditions: HEK293 RL24 IRF3 luciferase reporter, at 10 µM, stronger effect = higher value
[16] = TLR3 IRF3 reporter activation blockers – cell-based, poly I:C stimulus, luciferase, 10K MLSCN set, primary screen (AID 602277;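 active = inhibition of the reporter signal at or above 50%; inactive = inhibition below 50%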); conditions: HEK293-TLR3 RL24 IRF3 luciferase reporter, at 10 µM, stronger effect = higher value
[17] = biological target: Solute carrier family 12 member 5 (Homo sapiens) (UniProt Q9H2X9); assay: retest of KCC2 transport modulators without sodium – cell-based, HEK293 KCC2, thallium flux, secondary assay, confirmation (AID 1713;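 active = thallium flux slope above the same plate's solvent-only control mean plus 3 SD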); conditions: FluoZin2 fluorescence, at 10 µM, stronger effect = higher value
[18] = biological target: Muscarinic acetylcholine receptor M4 (Homo sapiens) (UniProt P08173); assay: M4-linked GIRK flux change, two-sided – cell-based, HEK293 M4/GIRK, thallium flux, BTC-AM, M4 allosteric agonist project, primary screen (AID 625;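 active = fluorescence slope after compound addition differing from the mean of all tested samples at 99.7% confidence, mostly higher but some lower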;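 note: thallium influx through GIRK channels coupled to M4 in HEK293 cells with BTC-AM dye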); conditions: at 10 µM, actives lie on both sides
[19] = inhibitors of larval lipid processing in zebrafish, primary screen, whole organism, PED6 fluorescence, gall bladder and intestine (AID 686;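 active = a full or partial loss of lipid-probe fluorescence in the fish gall bladder, intestine or both, judged by eye; inactive = no fluorescence loss, or compound toxic to the fish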;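 note: larvae 5 to 7 days old with five fish per well; signal comes from phospholipase A2 cleavage of quenched PED6 carried via bile; overnight exposure to compound and PED6 before scoring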); conditions: Zebrafish larvae PED6 lipid processing, fluorescence scoring; screened at 20 µM (by protocol)
[20] = measured here: cell density z-score
[21] = measured here: nuclear c-Myc green intensity z-score
[22] = measured here: nuclear pErk red intensity z-score, stronger effect = higher value

Solute carrier family 12 member 5 (Homo sapiens), sequence (Q9H2X9 whole entry, looked up): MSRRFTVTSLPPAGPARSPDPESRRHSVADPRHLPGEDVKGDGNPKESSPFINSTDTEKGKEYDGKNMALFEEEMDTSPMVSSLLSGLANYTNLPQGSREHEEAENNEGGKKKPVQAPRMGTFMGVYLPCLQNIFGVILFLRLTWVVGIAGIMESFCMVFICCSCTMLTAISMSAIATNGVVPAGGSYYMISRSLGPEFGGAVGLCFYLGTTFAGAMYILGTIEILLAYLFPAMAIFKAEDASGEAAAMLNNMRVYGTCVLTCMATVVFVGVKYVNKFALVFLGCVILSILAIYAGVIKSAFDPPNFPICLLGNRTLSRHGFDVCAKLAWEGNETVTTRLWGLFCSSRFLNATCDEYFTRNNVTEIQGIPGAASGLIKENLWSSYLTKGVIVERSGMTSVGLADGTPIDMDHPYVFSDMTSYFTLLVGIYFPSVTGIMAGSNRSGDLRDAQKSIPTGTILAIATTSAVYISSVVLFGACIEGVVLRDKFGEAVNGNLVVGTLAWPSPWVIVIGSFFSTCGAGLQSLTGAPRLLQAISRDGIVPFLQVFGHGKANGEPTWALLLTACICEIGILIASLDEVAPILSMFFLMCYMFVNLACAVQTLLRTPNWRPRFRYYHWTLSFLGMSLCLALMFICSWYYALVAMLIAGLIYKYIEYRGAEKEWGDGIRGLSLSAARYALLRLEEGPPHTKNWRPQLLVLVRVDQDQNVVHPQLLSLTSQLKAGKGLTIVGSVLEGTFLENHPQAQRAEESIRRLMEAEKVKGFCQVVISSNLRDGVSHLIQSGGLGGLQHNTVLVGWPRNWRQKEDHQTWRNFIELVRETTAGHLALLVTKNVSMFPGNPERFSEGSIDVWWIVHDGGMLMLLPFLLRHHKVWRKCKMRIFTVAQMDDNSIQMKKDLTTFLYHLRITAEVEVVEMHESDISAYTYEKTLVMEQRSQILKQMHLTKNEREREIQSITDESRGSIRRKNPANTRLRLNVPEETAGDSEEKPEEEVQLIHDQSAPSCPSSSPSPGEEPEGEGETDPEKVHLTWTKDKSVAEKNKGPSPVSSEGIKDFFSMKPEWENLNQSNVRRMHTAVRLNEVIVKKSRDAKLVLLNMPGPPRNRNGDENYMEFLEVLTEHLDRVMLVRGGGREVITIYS
Voltage-gated potassium channel subunit beta-2 (Rattus norvegicus), sequence (P62483 whole entry, looked up): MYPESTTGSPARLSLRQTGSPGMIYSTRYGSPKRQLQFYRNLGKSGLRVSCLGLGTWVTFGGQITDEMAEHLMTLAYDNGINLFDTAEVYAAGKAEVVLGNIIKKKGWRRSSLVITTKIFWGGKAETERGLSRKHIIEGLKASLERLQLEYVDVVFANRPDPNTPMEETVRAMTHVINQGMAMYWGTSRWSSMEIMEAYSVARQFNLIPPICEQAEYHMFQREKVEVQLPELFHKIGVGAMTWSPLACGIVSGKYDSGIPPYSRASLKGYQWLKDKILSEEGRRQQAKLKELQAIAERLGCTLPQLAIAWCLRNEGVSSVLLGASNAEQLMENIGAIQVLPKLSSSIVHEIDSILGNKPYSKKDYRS
Dual specificity protein phosphatase 6 (Homo sapiens), sequence (Q16828 whole entry, looked up): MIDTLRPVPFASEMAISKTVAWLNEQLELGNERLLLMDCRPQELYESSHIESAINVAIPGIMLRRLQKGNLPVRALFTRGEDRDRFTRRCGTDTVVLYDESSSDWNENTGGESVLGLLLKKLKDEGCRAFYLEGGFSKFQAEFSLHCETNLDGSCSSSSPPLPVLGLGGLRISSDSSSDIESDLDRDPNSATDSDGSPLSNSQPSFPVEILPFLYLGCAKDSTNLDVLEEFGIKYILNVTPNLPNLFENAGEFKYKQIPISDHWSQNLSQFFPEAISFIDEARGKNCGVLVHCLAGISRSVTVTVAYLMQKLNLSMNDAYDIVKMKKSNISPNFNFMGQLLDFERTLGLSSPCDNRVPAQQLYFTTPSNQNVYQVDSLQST
Alpha-2C adrenergic receptor (Homo sapiens), sequence (P18825 whole entry, looked up): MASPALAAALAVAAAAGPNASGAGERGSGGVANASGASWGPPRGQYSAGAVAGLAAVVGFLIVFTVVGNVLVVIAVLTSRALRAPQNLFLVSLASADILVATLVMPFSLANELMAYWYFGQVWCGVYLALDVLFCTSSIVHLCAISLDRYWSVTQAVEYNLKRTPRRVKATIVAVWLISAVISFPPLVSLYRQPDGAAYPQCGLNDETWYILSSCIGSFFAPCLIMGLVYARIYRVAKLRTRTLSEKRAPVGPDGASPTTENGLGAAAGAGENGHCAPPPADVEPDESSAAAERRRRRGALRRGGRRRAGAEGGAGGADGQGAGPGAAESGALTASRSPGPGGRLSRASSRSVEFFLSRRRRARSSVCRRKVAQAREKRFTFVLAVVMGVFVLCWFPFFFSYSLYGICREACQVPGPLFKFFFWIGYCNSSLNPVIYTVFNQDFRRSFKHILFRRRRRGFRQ
Muscarinic acetylcholine receptor M4 (Homo sapiens), sequence (P08173 whole entry, looked up): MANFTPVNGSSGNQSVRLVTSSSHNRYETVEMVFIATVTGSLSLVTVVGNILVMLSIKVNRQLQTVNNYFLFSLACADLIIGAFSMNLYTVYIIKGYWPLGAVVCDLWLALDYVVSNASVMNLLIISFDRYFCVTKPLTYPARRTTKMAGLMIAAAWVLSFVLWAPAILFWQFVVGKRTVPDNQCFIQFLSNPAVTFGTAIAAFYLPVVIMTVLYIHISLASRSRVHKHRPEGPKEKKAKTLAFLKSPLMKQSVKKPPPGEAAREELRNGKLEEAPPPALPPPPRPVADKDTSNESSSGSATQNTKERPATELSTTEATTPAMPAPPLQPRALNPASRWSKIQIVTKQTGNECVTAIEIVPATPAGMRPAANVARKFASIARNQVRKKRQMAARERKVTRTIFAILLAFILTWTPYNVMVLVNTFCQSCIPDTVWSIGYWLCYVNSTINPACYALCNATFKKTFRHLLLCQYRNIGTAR

## CC(C)CNC(=S)NC(=O)c1ccc(Cl)cc1
[1]
  normalized thallium flux: 0.0714 (active)
[2]
  normalized thallium flux: 0.0638 (active)
[3]
  thallium flux rate (normalised fluorescence): 0.0685 (active)
[4]
  raw Tl+ flux slope (below DMSO = inhibition, above = activation): 0.0663 (active)
[5]
  thallium flux slope: 0.0594 (active)

## CCn1cc(C(=O)O)c(=O)c2cc(F)c(N3CCNCC3)nc21
[6]
  cell count: 528
  inhibition: -1.9% (inactive)
[7]
  inhibition of aggregation: -5% (inactive)
  nuclei count: 88.6%
[8]
  inhibition: -53.3% (inactive)
  nuclei count: 92.8%
[9]; [20]
  z-score: 1.02
[9]; [21]
  z-score: -0.267
[9]; [22]
  z-score: -1.93
[10]
  inhibition: 7.39% (inactive)
[11]
  fluorescence slope: -0.463 (inactive)
[12]
  NADPH fluorescence slope: -5.7e-05 (inactive)
[13]
  slope: 0.00463 (inactive)
[14]
  inhibition: -14% (inactive)
[15]
  inhibition: 3% (inactive)
[16]
  inhibition: 17.6% (inactive)

## O=C(O)CS/C(=C\c1ccc(F)cc1)c1nc2ccccc2s1
[17]
  normalised thallium flux (F/F0 slope): 0.0153 (inactive)
[3]
  thallium flux rate (normalised fluorescence): 0.00592 (active)
[4]
  raw Tl+ flux slope (below DMSO = inhibition, above = activation): 0.011 (active)

## CCC(CC)NC(=O)CSc1nnc(-c2c[nH]c3ccccc23)o1
[1]
  normalized thallium flux: 0.00461 (inactive)
[2]
  normalized thallium flux: 0.0248 (active)
[3]
  thallium flux rate (normalised fluorescence): 0.00757 (inactive)
[5]
  thallium flux slope: 0.0106 (inactive)

## CC[C@@H](C)[C@@H](C(=O)N1CCN(C(=O)OC(C)(C)C)CC1)n1cc(CCC(=O)O)nn1
[17]
  normalised thallium flux (F/F0 slope): 0.0104 (inactive)
[2]
  normalized thallium flux: 0.0349 (inactive)
[3]
  thallium flux rate (normalised fluorescence): 0.00923 (active)
[4]
  raw Tl+ flux slope (below DMSO = inhibition, above = activation): 0.0234 (inactive)
[5]
  thallium flux slope: 0.0111 (inactive)

## Cc1cccc(N(CC(O)CN(C)C)S(=O)(=O)c2ccccc2)c1 (stereo unspecified)
[6]
  cell count: 660
  inhibition: -8.8% (inactive)
[8]
  inhibition: -9.3% (inactive)
  nuclei count: 177%
[9]; [20]
  z-score: 0.811
[9]; [21]
  z-score: 0.15
[9]; [22]
  z-score: 0.694
[10]
  inhibition: 1.42% (inactive)
[11]
  fluorescence slope: -0.413 (inactive)
[12]
  NADPH fluorescence slope: -6e-05 (inactive)
[18]
  fluorescence slope: 0.00446 (inactive)
[19]
  outcome: inactive
[17]
  normalised thallium flux (F/F0 slope): 0.00903 (inactive)
[2]
  normalized thallium flux: 0.0335 (inactive)
[3]
  thallium flux rate (normalised fluorescence): 0.00768 (inactive)
[4]
  raw Tl+ flux slope (below DMSO = inhibition, above = activation): 0.0203 (inactive)
[5]
  thallium flux slope: 0.0103 (inactive)
[14]
  inhibition: 30.7% (inactive)

## CCCn1c(=O)c2[nH]c(C3CCCC3)nc2n(CCC)c1=O
[6]
  cell count: 503
  inhibition: -3.1% (inactive)
[7]
  inhibition of aggregation: 26% (inactive)
  nuclei count: 92.4%
[8]
  inhibition: -83.5% (inactive)
  nuclei count: 117%
[9]; [20]
  z-score: 0.276
[9]; [21]
  z-score: -0.431
[9]; [22]
  z-score: -1.23
[10]
  inhibition: 3.59% (inactive)
[11]
  fluorescence slope: -0.432 (inactive)
[12]
  NADPH fluorescence slope: -7.8e-05 (inactive)
[13]
  slope: 0.00398 (inactive)
[14]
  inhibition: 4.71% (inactive) and -9.34% (inactive)
[15]
  inhibition: 14.1% (inactive)
[16]
  inhibition: 38.5% (inactive)

## O=C(CCCN1C(=O)c2ccccc2C1=O)N1CCC(c2ccccc2)C1 (stereo unspecified)
[6]
  cell count: 452
  inhibition: -8.4% (inactive)
[7]
  inhibition of aggregation: -32.2% (inactive)
  nuclei count: 61.9%
[8]
  inhibition: -109% (inactive)
  nuclei count: 123%
[9]; [20]
  z-score: 1.18
[9]; [21]
  z-score: -1.65
[9]; [22]
  z-score: 0.457
[10]
  inhibition: -3.5% (inactive)
[11]
  fluorescence slope: -0.453 (inactive)
[12]
  NADPH fluorescence slope: -7.2e-05 (inactive)
[13]
  slope: 0.00674 (inactive)
[14]
  inhibition: 10.2% (inactive)
[15]
  inhibition: 10.8% (inactive)
[16]
  inhibition: -11.3% (inactive)

## CCS(=O)(=O)CCn1c([N+](=O)[O-])cnc1C
[6]
  cell count: 637
  inhibition: 5.5% (inactive)
[7]
  inhibition of aggregation: 9.6% (inactive)
  nuclei count: 97.3%
[8]
  inhibition: -68.3% (inactive)
  nuclei count: 110%
[9]; [20]
  z-score: 0.704
[9]; [21]
  z-score: 2.39
[9]; [22]
  z-score: 0.14
[10]
  inhibition: 27.9% (inactive)
[11]
  fluorescence slope: -0.507 (inactive)
[12]
  NADPH fluorescence slope: -8.1e-05 (inactive)
[13]
  slope: 0.00495 (inactive)
[18]
  fluorescence slope: 0.00503 (inactive)
[19]
  outcome: inactive
[14]
  inhibition: 19% (inactive)
[15]
  inhibition: -12.7% (inactive)
[16]
  inhibition: -11.5% (inactive)

## COc1cc(NS(=O)(=O)c2ccc(N)cc2)nc(OC)n1
[6]
  cell count: 482
  inhibition: 1.1% (inactive)
[7]
  inhibition of aggregation: -12.6% (inactive)
  nuclei count: 82%
[8]
  inhibition: -59.5% (inactive)
  nuclei count: 96.6%
[9]; [20]
  z-score: 0.641
[9]; [21]
  z-score: 0.795
[9]; [22]
  z-score: -0.759
[10]
  inhibition: 5.79% (inactive)
[11]
  fluorescence slope: -0.439 (inactive)
[12]
  NADPH fluorescence slope: -7e-05 (inactive)
[13]
  slope: 0.00564 (inactive)
[14]
  inhibition: 20.1% (inactive)
[15]
  inhibition: 24.9% (inactive)
[16]
  inhibition: 51.9% (active)

## CCCCCC1CC(CC#CCN2CCOCC2)C(=O)O1 (stereo unspecified)
[6]
  cell count: 620
  inhibition: -2.8% (inactive)
[7]
  inhibition of aggregation: 10.5% (inactive)
  nuclei count: 90.2%
[8]
  inhibition: -6.1% (inactive)
  nuclei count: 128%
[9]; [20]
  z-score: 0.645
[9]; [21]
  z-score: -0.292
[9]; [22]
  z-score: 0.592
[10]
  inhibition: 3.49% (inactive)
[11]
  fluorescence slope: -0.452 (inactive)
[12]
  NADPH fluorescence slope: -4.2e-05 (inactive)
[13]
  slope: 0.00528 (inactive)
[18]
  fluorescence slope: 0.00481 (inactive)
[19]
  outcome: inactive
[14]
  inhibition: -4.86% (inactive)
[15]
  inhibition: -1.94% (inactive)
[16]
  inhibition: 10.9% (inactive)

## c1ccc(-c2ccc(C(c3ccccc3)n3ccnc3)cc2)cc1 (stereo unspecified)
[6]
  cell count: 591
  inhibition: 2% (inactive)
[7]
  inhibition of aggregation: 10.9% (inactive)
  nuclei count: 91.4%
[8]
  inhibition: -58.4% (inactive)
  nuclei count: 106%
[9]; [20]
  z-score: -1.14
[9]; [21]
  z-score: 0.79
[9]; [22]
  z-score: -0.101
[10]
  inhibition: 16.8% (inactive)
[11]
  fluorescence slope: -0.555 (inactive)
[12]
  NADPH fluorescence slope: -3.5e-05 (inactive)
[13]
  slope: 0.00412 (inactive)
[18]
  fluorescence slope: 0.00623 (inactive)
[19]
  outcome: inactive
[14]
  inhibition: 13.3% (inactive)
[15]
  inhibition: 2.51% (inactive)
[16]
  inhibition: 18.2% (inactive)

## C=CCSc1nnc2n(CCc3ccccc3)c(=O)c3c4c(sc3n12)COC(C)(C)C4
[6]
  cell count: 492
  inhibition: -1.7% (inactive)
[7]
  inhibition of aggregation: 3.5% (inactive)
  nuclei count: 115%
[8]
  inhibition: -100% (inactive)
  nuclei count: 135%
[9]; [20]
  z-score: 1.51
[9]; [21]
  z-score: -1.62
[9]; [22]
  z-score: -0.504
[10]
  inhibition: 9.91% (inactive)
[11]
  fluorescence slope: -0.35 (inactive)
[12]
  NADPH fluorescence slope: -1.2e-05 (inactive)
[13]
  slope: 0.00563 (inactive)
[18]
  fluorescence slope: 0.0058 (inactive)
[19]
  outcome: inactive
[14]
  inhibition: 28.7% (inactive)
[15]
  inhibition: 0.226% (inactive)
[16]
  inhibition: -17.3% (inactive)
